Source: PubChem BioAssay
In the library only some 0.4% were active in any assay of this set; here they are far more common.
USP7 block: human USP7 deubiquitinase inhibition. 0.3% of 47,000 active. Q93009. inhibition, % at 20 µM. AID 1645854. purified USP7, Ub-rhodamine cleavage fluorescence
UCHL1 inh: human UCHL1 deubiquitinase inhibition | P09936 | purified UCHL1, Ub-rhodamine cleavage fluorescence | inhibition, % at 20 µM | 0.2% of 47,000 active | AID 1645859
Target sequence (P09936 whole entry, looked up): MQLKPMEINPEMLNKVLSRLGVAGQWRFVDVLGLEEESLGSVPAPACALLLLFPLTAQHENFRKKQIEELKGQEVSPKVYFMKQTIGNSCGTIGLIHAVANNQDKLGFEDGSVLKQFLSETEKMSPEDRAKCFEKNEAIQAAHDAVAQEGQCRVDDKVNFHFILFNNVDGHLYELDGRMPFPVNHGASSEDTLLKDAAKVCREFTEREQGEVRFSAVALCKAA
The depositor's hits bear a star. No stated cut-off is given here; in the data, active means inhibition above about 30%; inactive means the rest.

Screening CC1OC2CC(O)C1(O)C1=C2C(O)=C(C(N)=O)C(=N)C1=O (stereo not drawn) returned USP7 block -33.6 and UCHL1 inh 52.0*.
For Cc1ccc(NC(=O)Cc2nnc3c(-c4nc(C5CC5)no4)cccn23)cc1F the results were USP7 block 52.6* and UCHL1 inh 31.5*.
O=C(NCc1ccccc1)c1ccc2c(=O)n(-c3ccccc3)c(=O)[nH]c2c1 was read as USP7 block 8.8 and UCHL1 inh 2.5.
COc1ccc(C)cc1NC(=O)c1cc2ccccc2cc1OCC(=O)N1CCCC1 was read as USP7 block -1.1 and UCHL1 inh 6.1.
Screening CC(=O)Nc1ccc(S(=O)(=O)Nc2ccc(Nc3ccc(-n4cccn4)nn3)cc2)cc1 returned USP7 block 0.5 and UCHL1 inh -0.3.
Screening CCOC(=O)c1cc2c(=O)n3ccccc3nc2n(Cc2ccco2)c1=NC(=O)COc1ccc2ccccc2c1 returned USP7 block 27.5 and UCHL1 inh 42.5*.
`CCCn1c(=O)c(-c2ccc(C(=O)NCc3ccc(OC)cc3)cc2)nc2cccnc21` gave USP7 block 30.7* and UCHL1 inh 4.6.
`COc1cnc(CSc2ccccc2)cc1OCC(=O)Nc1ccc(F)cc1` gave USP7 block -43.8 and UCHL1 inh 3.5.
For O=c1[nH]c(C2CCN(S(=O)(=O)c3ccc(S(=O)(=O)N4CCOCC4)cc3)CC2)nc2c1nnn2Cc1ccc(F)cc1 the results were USP7 block 30.3* and UCHL1 inh 31.2*.
`O=C(CC1(O)CCCCC1)N1CCNCC1c1ccccc1` (stereo not drawn) gave USP7 block -1.2 and UCHL1 inh 0.6.
Screening COCCNc1nc(-c2cccnc2)nc2sc(C)c(C)c12 returned USP7 block -9.5 and UCHL1 inh -0.6.
Screening Cc1ccc2c(c1)c(=O)c(C(=O)c1ccccc1)cn2CC(=O)Nc1ccccc1 returned USP7 block 29.9 and UCHL1 inh 8.9.
Screening COc1cc(OC)c(NC(=O)c2cc(-c3ccccn3)n[nH]2)cc1Cl returned USP7 block 22.4 and UCHL1 inh 5.8.
`Cn1c(SCCOc2ccccc2Cl)nnc1-c1ccc2c(c1)OCCO2` gave USP7 block -2.8 and UCHL1 inh 3.1.
Screening COc1ccc(Cn2c(=O)[nH]c3cc(C(=O)N4CCC(Cc5ccccc5)CC4)ccc3c2=O)cc1 returned USP7 block 9.0 and UCHL1 inh 4.2.
Screening Cc1ccc(C(=O)c2cn(CC(=O)Nc3ccc(F)c(F)c3)c3ccc(F)cc3c2=O)cc1 returned USP7 block 18.6 and UCHL1 inh -3.1.
CN1C(=O)CC[C@]2(C(=O)NCCc3cccnc3)CCCC[C@@H]12 was read as USP7 block 0.6 and UCHL1 inh -1.2.
For Cc1ccnc(NC(=O)c2ccn(COc3ccc(Cl)cc3)n2)c1 the results were USP7 block 7.5 and UCHL1 inh 5.4.
Cc1ccccc1C(CC(=O)Nc1ccc2c(c1)OCO2)n1cccc1 (stereo not drawn) was read as USP7 block 3.8 and UCHL1 inh 6.5.
O=C(NC1(O)C(=O)c2ccccc2C1=O)c1cccc2c1-c1ccccc1C2=O was read as USP7 block -63.8 and UCHL1 inh 21.7.
COc1cccc(C(CC(=O)Nc2ccc3c(c2)OCCO3)n2cccc2)c1 (stereo not drawn) was read as USP7 block -3.1 and UCHL1 inh 31.5*.
`O=C(c1ccc(F)cc1Cl)N(c1ccccn1)C1CCCCC1` gave USP7 block -13.8 and UCHL1 inh 5.2.
For CS(=O)(=O)N1C[C@H]2N(c3ncccn3)CCC[C@@]2(C(=O)NCC2CC2)C1 the results were USP7 block 3.4 and UCHL1 inh 0.7.
For CCn1cc2c(n1)c(=O)n(Cc1ccccc1)c(=O)n2CC(=O)Nc1ccc(C(C)C)cc1 the results were USP7 block 14.1 and UCHL1 inh 2.5.
Screening O=C1COc2ccc(C(=O)COC(=O)CCc3nc4ccccc4s3)cc2N1 returned USP7 block 3.0 and UCHL1 inh 1.4.
For Cc1cccc(NC(=O)Nc2ccc(C)n(CC(=O)N3CCCCC3)c2=O)c1 the results were USP7 block 1.2 and UCHL1 inh 1.6.
For O=C(CC1C(=O)N(Cc2ccccn2)c2nc3ccccc3n21)Nc1ccc(F)cc1 (stereo not drawn) the results were USP7 block -94.0 and UCHL1 inh -3.8.
`Cc1ccc2nc(N(CCCN(C)C)C(=O)COc3ccccc3)sc2c1` gave USP7 block -120.9 and UCHL1 inh 3.5.
`COc1cccc(NC(=O)Cn2cc(C(=O)c3ccc(C)cc3)c(=O)c3cc(Cl)ccc32)c1` gave USP7 block 34.9* and UCHL1 inh 12.6.
CCOc1ccc2c(c1)c(=O)c(C(=O)c1ccc(C)cc1)cn2CC(=O)Nc1ccc(C)c(C)c1 was read as USP7 block 59.3* and UCHL1 inh 15.9.
`CN1CCN(CCC(=O)Nc2cc(C(F)(F)F)ccc2Cl)CC1` gave USP7 block 0.1 and UCHL1 inh 1.3.
Screening O=c1[nH]c(C2CCN(S(=O)(=O)c3ccc(S(=O)(=O)N4CCOCC4)cc3)CC2)nc2c1nnn2Cc1cccc(F)c1 returned USP7 block 1.2 and UCHL1 inh -9.7.
CCOc1ccc2nc(-n3nc(C)c4c3NC(=O)CC4c3cc(F)ccc3F)sc2c1 (stereo not drawn) was read as USP7 block 0.6 and UCHL1 inh -2.7.
For CCOc1ccc(C2/C(=C(\O)c3ccccc3)C(=O)C(=O)N2c2nc3ccc(F)cc3s2)cc1 (stereo not drawn) the results were USP7 block 72.0* and UCHL1 inh 21.2.
For O=C(Cc1c(F)cccc1Cl)N1CCC(O)(C2CCN3Cc4ccccc4N=C23)CC1 (stereo not drawn) the results were USP7 block 5.3 and UCHL1 inh 2.4.
`Cc1ccc(C(=O)c2cn(CC(=O)Nc3ccc4c(c3)OCO4)c3ccccc3c2=O)cc1` gave USP7 block 33.4* and UCHL1 inh 6.9.
For O=C(COc1ccccc1)Nc1ccc(-c2nc3cnccc3o2)c(O)c1 the results were USP7 block 36.2* and UCHL1 inh -1.5.
For COc1cc(/C=C/C(=O)OCC(=O)Nc2ccc([N+](=O)[O-])cc2OC)ccc1O the results were USP7 block 33.6* and UCHL1 inh 23.9.
For O=C(NC1CCS(=O)(=O)C1)c1cncc(Cc2ccc(F)cc2)c1 (stereo not drawn) the results were USP7 block -5.3 and UCHL1 inh -0.8.
For Cc1ccc(NC(=O)Cn2cc(C(=O)c3ccccc3)c(=O)c3cc(C)ccc32)cc1 the results were USP7 block 32.1* and UCHL1 inh 0.4.
CCCCCCCCCCCC(O)CC(=O)N[C@@H](CC(C)C)C(=O)N[C@H](CCC(=O)O)C(=O)N[C@H]1C(=O)N[C@H]([C@@H](C)CC)C(=O)NC(CC(C)C)C(=O)N[C@H](CO)C(=O)N[C@@H](CC(C)C)C(=O)N[C@@H](CC(C)C)C(=O)N[C@H](CO)C(=O)N[C@@H](C(C)C)C(=O)O[C@@H]1C (stereo partly drawn) was read as USP7 block 38.7* and UCHL1 inh 28.6.
`COc1ccc(OCC(=O)Nc2cc(C)c(O)c(-c3nc4ccccc4o3)c2)cc1` gave USP7 block 3.5 and UCHL1 inh 0.7.
CC(=O)Nc1ccc(SCc2nc3ccccc3nc2C)cc1 was read as USP7 block 1.1 and UCHL1 inh 2.5.
CCOC(=O)c1c2ccc(OCC(=O)NCc3ccco3)cc2n2ccccc12 was read as USP7 block -71.1 and UCHL1 inh -37.4.
Screening CN1C(=O)C2(CCN(S(=O)(=O)c3ccccc3F)C2)c2ccccc21 (stereo not drawn) returned USP7 block 1.3 and UCHL1 inh -0.5.
Cc1ccc(-n2c(=O)[nH]c3c(C(N)=O)nc(-c4ccc(OCc5ccccc5)cc4)nc32)cc1 was read as USP7 block 21.3 and UCHL1 inh -2.5.
